Here are results for 37 molecules from PubChem BioAssay (NCI).

This is part of a sample that, as a whole, favours compounds with a hit. Of some 83,000 tested, about 20% had one in any assay.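 Testing used 96-well plates and a 48-hour single-concentration exposure. Example: -40 means 40% of the starting cells died.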 The source made the active and inactive calls. The calls were made as follows: active = growth percent below 10; inactive = the rest.

The test system of one experiment is SK-OV-3 ovarian. The experiment in a line: NCI-60 one-dose screen, 48 h (100 = growth as untreated, 0 = no growth, -100 = all killed). The following applies: 10 µM unless noted.
For `Cc1ccc(N)cc1[As]=[As]c1cc(N)ccc1C` (centres undefined), the growth was 75.3% (inactive).

As for `C/C(=N/OC(=O)N(C)C)c1cc(Cl)ccc1Cl`, the growth was 98.3% (inactive).

Consider `CCC(C)[C@H]1O[C@]2(C=C[C@@H]1C)C[C@@H]1C[C@@H](C/C=C(\C)[C@@H](OC3C[C@H](OC)C(O[C@H]4C[C@H](OC)[C@@H](O)[C@H](C)O4)[C@H](C)O3)[C@@H](C)/C=C/C=C3\CO[C@@H]4[C@H](O)C(C)=C[C@@H](C(=O)O1)[C@]34O)O2` (some centres undefined), for which the growth was 12.6% (inactive).

Consider `CC1(C)N=C(N)N=C(N)N1c1ccc(CCCCc2ccc(S(=O)(=O)F)cc2)cc1`, for which the growth was 69.1% (inactive).

Regarding `Cc1ccc(C(=O)C2CN(C)CCC2(O)c2ccc(C)cc2)cc1` (centres undefined), the growth was 122% (inactive).

For `O=S(=O)(O)c1ccc(-c2ccc([As](=O)(O)O)cc2)cc1`, the growth was 105% (inactive).

As to `O=C1NC(=O)C(CN2C(=O)C3(c4ccccc42)[C@H](Cl)C(=O)N3c2ccccc2)C(=O)N1` (some centres undefined), the growth was 83.1% (inactive).

`O=[N+]([O-])c1cc([N+](=O)[O-])c(Cl)c(Cl)c1Cl`: the growth is 101% (inactive).

As to `C=CCC1(CC)C(=O)NC(=S)NC1=O`, the growth is 97.1% (inactive).

With `C/C(=N/OC(=O)N(C)C)c1ccc(Cl)cc1Cl`, the growth is 94.6% (inactive).

Turning to `CCC[CH2][Sn]([CH2]CCC)([CH2]CCC)[O]C(=O)CC`, the growth is -99.5% (active).

`O=C(NCc1ccc([N+](=O)[O-])cc1)Nc1ccc(S(=O)(=O)F)cc1`: the growth was 94.9% (inactive).

Take `n1nc(-c2nonc2-c2nn[nH]n2)n[nH]1`: the growth is 115% (inactive).

Consider `CNC(=O)Oc1ccccc1-c1ccccc1`, for which the growth was 101% (inactive).

On to `CC1(C)N=C(N)N=C(N)N1c1ccc(OCCCCOc2ccc(S(=O)(=O)F)cc2)c(Cl)c1`, for which the growth is 43.3% (inactive).

As to `CCCCOC(=O)c1ccccc1C(=O)O.CCCCOC(=O)c1ccccc1C(=O)O.[Cu+2]`, the growth is 93.4% (inactive).

On to `O=[N+]([O-])c1ccc2cnn(CSP(=S)(c3ccccc3)c3ccccc3)c2c1`, for which the growth was 90.1% (inactive).

On to `NC(=O)C(Cl)Cl`, for which the growth is 109% (inactive).

For `CCN(CC)c1ccc(C=C2C(=O)NC(=S)NC2=O)cc1`, the growth is 94.1% (inactive).

In the case of `Clc1ccc(SSC(Cl)(Cl)Cl)cc1`, the growth is 115% (inactive).

Turning to `[O]=[Sn]([CH]1CCCCC1)[CH]1CCCCC1`, the growth was -98.2% (active).

On to `ClCCN(CCCl)c1nc(Cl)c(C2CC(c3ccccc3)=NN2c2ccccc2)s1` (centres undefined), for which the growth is 82.9% (inactive).

`CC(=O)C1CCC2C3CC=C4CC(OC(=O)Cc5ccc(N(CCCl)CCCl)cc5)CCC4(C)C3CCC12C` (centres undefined): the growth was 112% (inactive).

As to `Cc1ccccc1O`, the growth is 97.5% (inactive).

With `O=[N+]([O-])c1ccccc1N1CCNCC1`, the growth was 96% (inactive).

For the molecule `CC(=O)Nc1ccc(C=C2C(=O)NC(=O)NC2=O)cc1`, the growth is 105% (inactive).

In a further experiment the test system is IGROV1 ovarian. The description is as above. The following applies: 10 µM.
Consider `CCCCn1cc(C(=O)/C(C#N)=C/c2cc3ccccc3nc2Cl)c2cc(OC)ccc21`, for which the growth is 61.2% (inactive).

As to `CCCCNCCc1ccccn1`, the growth was 116% (inactive).

With `CC(=O)C1C(=O)N(C)C(=O)N(C)C1=O`, the growth was 113% (inactive).

Turning to `CC1(C)N=C(N)N=C(N)N1c1cccc(C(=O)Nc2cccc(S(=O)(=O)F)c2)c1`, the growth was 105% (inactive).

Turning to `C[C@]12CC[C@@H]3C4=C(CC[C@H]3[C@@H]1CC[C@@H]2O)CC(=O)CC4`, the growth is 121% (inactive).

On to `Oc1ccccc1OB(Oc1ccccc1O)N(CCCl)CCCl`, for which the growth was 52.4% (inactive).

`COc1ccc(-c2ccc(OC)c(OC)c2OC)cc1`: the growth is 37.1% (inactive).

Take `CC[C@@]1(C2O[C@@H](C3O[C@@](O)(CC)[C@H](C)C[C@@H]3C)C[C@@H]2C)CC[C@H]([C@]2(C)CCC3(C[C@H](O)[C@@H](C)[C@@H]([C@H](C)[C@@H](OC)[C@H](C)C(=O)O)O3)O2)O1` (some centres undefined): the growth was 36.9% (inactive).

Regarding `CC1(C)N=C(N)N=C(N)N1c1ccc(CCCCc2ccc(S(=O)(=O)F)cc2)c(Cl)c1`, the growth is 29.1% (inactive).

In the case of `N#CC1c2ccccc2C=CN1C(=O)c1ccc(N(CCCl)CCCl)cc1` (centres undefined), the growth was 98.2% (inactive).

As to `CSc1ccccc1NP1(=O)OCC(C)([N+](=O)[O-])CO1` (centres undefined), the growth was 119% (inactive).

In the case of `Cc1ccc(N)cc1[As]=[As]c1cc(N)ccc1C` (centres undefined), the growth was -90.8% (active).

`C/C(=N/OC(=O)N(C)C)c1cc(Cl)ccc1Cl`: the growth was 104% (inactive).

Consider `CCC(C)[C@H]1O[C@]2(C=C[C@@H]1C)C[C@@H]1C[C@@H](C/C=C(\C)[C@@H](OC3C[C@H](OC)C(O[C@H]4C[C@H](OC)[C@@H](O)[C@H](C)O4)[C@H](C)O3)[C@@H](C)/C=C/C=C3\CO[C@@H]4[C@H](O)C(C)=C[C@@H](C(=O)O1)[C@]34O)O2` (some centres undefined), for which the growth is 13% (inactive).

Take `CC1(C)N=C(N)N=C(N)N1c1ccc(CCCCc2ccc(S(=O)(=O)F)cc2)cc1`: the growth is 30.2% (inactive).

Regarding `O=S(=O)(O)c1ccc(-c2ccc([As](=O)(O)O)cc2)cc1`, the growth was 107% (inactive).

For `O=C1NC(=O)C(CN2C(=O)C3(c4ccccc42)[C@H](Cl)C(=O)N3c2ccccc2)C(=O)N1` (some centres undefined), the growth is 49.4% (inactive).

Regarding `O=[N+]([O-])c1cc([N+](=O)[O-])c(Cl)c(Cl)c1Cl`, the growth was 22% (inactive).

Take `C=CCC1(CC)C(=O)NC(=S)NC1=O`: the growth was 107% (inactive).

As for `C/C(=N/OC(=O)N(C)C)c1ccc(Cl)cc1Cl`, the growth was 104% (inactive).

Consider `CCC[CH2][Sn]([CH2]CCC)([CH2]CCC)[O]C(=O)CC`, for which the growth was -80.2% (active).

On to `O=C(NCc1ccc([N+](=O)[O-])cc1)Nc1ccc(S(=O)(=O)F)cc1`, for which the growth was 94.8% (inactive).

Regarding `n1nc(-c2nonc2-c2nn[nH]n2)n[nH]1`, the growth is 118% (inactive).

Consider `CNC(=O)Oc1ccccc1-c1ccccc1`, for which the growth was 99.3% (inactive).

Turning to `O=[N+]([O-])c1ccc2cnn(CSP(=S)(c3ccccc3)c3ccccc3)c2c1`, the growth is 67.5% (inactive).

Take `CCN(CC)c1ccc(C=C2C(=O)NC(=S)NC2=O)cc1`: the growth was 100% (inactive).

As to `Clc1ccc(SSC(Cl)(Cl)Cl)cc1`, the growth is 107% (inactive).

For the molecule `[O]=[Sn]([CH]1CCCCC1)[CH]1CCCCC1`, the growth was -90.9% (active).

Regarding `ClCCN(CCCl)c1nc(Cl)c(C2CC(c3ccccc3)=NN2c2ccccc2)s1` (centres undefined), the growth was 107% (inactive).

For `CC(=O)C1CCC2C3CC=C4CC(OC(=O)Cc5ccc(N(CCCl)CCCl)cc5)CCC4(C)C3CCC12C` (centres undefined), the growth is 97.3% (inactive).

Take `Cc1ccccc1O`: the growth is 102% (inactive).

Take `O=[N+]([O-])c1ccccc1N1CCNCC1`: the growth was 85% (inactive).

As to `CC(=O)Nc1ccc(C=C2C(=O)NC(=O)NC2=O)cc1`, the growth is 107% (inactive).
